Experiment [1] addresses Sphingosine kinase 1 (Homo sapiens) (UniProt Q9NYA1). The following applies: at 1 µM.
Experiment [2] addresses T1, Sphingosine kinase 2 (Homo sapiens) (UniProt Q9NRA0).
T1 sequence (whole entry): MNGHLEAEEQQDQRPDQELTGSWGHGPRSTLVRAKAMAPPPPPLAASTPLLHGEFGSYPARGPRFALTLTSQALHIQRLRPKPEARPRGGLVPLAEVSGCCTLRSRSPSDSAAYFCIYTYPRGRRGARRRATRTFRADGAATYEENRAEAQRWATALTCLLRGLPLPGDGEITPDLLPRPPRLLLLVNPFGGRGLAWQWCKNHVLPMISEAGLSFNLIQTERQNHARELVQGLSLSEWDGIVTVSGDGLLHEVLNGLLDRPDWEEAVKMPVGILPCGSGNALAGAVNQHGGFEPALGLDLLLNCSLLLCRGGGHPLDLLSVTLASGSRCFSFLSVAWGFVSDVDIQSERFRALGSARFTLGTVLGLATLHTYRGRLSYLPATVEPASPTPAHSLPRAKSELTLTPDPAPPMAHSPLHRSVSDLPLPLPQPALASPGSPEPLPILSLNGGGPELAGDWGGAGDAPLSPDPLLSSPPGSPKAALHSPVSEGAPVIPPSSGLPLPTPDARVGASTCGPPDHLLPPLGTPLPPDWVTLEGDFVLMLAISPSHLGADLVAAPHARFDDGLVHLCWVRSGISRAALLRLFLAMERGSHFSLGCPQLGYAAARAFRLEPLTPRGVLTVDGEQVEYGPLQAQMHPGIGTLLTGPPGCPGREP
The following applies: at 0.1 µM.

Experiment [3] has as its target T1, Sphingosine kinase 2 (Homo sapiens). The following applies: at 1 µM.
The target in experiment [4] is Casein kinase II subunit alpha (Homo sapiens) (UniProt P68400). The following applies: at 0.1 µM.
Sequence of Casein kinase II subunit alpha (Homo sapiens) (P68400 whole entry, looked up): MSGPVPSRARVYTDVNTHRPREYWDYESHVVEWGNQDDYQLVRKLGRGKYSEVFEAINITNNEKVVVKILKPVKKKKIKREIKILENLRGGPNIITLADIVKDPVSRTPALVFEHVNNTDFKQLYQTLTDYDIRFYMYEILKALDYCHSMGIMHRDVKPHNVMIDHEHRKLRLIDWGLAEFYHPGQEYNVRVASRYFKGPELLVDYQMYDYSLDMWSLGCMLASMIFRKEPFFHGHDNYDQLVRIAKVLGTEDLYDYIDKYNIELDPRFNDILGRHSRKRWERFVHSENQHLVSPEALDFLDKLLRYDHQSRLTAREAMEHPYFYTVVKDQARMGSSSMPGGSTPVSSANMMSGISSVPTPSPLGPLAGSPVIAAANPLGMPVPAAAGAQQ
For experiment [5] the target is unchanged. The following applies: at 1 µM.
Experiment [6] concerns the target T2, Inhibitor of nuclear factor kappa-B kinase subunit alpha (Homo sapiens) (UniProt O15111).
T2 sequence (whole entry): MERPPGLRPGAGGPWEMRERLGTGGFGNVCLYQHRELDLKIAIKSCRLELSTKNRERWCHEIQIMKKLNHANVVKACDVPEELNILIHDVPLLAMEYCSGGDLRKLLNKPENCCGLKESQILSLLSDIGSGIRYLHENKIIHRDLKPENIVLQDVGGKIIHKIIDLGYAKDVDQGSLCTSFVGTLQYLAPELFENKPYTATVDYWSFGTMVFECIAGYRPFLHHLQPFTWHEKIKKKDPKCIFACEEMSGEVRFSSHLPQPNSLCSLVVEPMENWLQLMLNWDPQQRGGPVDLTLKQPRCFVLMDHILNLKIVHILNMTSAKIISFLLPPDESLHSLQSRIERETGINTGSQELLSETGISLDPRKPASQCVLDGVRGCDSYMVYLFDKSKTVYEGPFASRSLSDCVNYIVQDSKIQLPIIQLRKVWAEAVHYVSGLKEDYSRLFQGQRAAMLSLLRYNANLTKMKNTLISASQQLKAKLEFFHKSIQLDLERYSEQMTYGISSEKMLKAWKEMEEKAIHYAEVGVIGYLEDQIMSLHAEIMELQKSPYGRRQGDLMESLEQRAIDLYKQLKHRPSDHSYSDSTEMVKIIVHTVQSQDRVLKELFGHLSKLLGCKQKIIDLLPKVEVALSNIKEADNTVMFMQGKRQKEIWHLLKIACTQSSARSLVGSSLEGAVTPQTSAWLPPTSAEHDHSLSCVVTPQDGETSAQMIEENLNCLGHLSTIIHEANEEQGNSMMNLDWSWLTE
The following applies: at 0.1 µM.

Experiment [7] deals with T2, Inhibitor of nuclear factor kappa-B kinase subunit alpha (Homo sapiens). The following applies: at 1 µM.
Experiment [8] deals with T3, Inhibitor of nuclear factor kappa-B kinase subunit beta (Homo sapiens) (UniProt O14920).
T3 sequence (whole entry): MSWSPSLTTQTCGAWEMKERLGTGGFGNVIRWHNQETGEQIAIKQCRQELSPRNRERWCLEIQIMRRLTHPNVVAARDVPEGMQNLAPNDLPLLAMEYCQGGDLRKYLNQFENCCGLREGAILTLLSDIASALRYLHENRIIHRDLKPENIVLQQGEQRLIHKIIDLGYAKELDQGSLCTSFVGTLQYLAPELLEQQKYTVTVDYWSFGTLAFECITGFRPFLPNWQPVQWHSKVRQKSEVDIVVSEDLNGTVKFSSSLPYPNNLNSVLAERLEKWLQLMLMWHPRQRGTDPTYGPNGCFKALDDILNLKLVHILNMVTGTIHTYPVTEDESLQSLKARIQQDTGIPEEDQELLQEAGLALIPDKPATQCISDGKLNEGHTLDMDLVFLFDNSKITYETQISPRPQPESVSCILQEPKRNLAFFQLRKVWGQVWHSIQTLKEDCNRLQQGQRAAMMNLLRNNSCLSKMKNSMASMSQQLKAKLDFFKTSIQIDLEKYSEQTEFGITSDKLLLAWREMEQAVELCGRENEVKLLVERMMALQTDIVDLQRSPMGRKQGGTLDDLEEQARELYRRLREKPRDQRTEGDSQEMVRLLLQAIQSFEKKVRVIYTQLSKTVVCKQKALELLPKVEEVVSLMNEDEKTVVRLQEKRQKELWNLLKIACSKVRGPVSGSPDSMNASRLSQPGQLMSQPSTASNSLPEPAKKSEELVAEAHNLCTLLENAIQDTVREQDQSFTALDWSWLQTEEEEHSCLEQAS
The following applies: at 0.1 µM.

The target in experiment [9] is T3, Inhibitor of nuclear factor kappa-B kinase subunit beta (Homo sapiens). The following applies: at 1 µM.
Experiment [10] addresses T4, Inhibitor of nuclear factor kappa-B kinase subunit epsilon (Homo sapiens) (UniProt Q14164).
T4 sequence (whole entry): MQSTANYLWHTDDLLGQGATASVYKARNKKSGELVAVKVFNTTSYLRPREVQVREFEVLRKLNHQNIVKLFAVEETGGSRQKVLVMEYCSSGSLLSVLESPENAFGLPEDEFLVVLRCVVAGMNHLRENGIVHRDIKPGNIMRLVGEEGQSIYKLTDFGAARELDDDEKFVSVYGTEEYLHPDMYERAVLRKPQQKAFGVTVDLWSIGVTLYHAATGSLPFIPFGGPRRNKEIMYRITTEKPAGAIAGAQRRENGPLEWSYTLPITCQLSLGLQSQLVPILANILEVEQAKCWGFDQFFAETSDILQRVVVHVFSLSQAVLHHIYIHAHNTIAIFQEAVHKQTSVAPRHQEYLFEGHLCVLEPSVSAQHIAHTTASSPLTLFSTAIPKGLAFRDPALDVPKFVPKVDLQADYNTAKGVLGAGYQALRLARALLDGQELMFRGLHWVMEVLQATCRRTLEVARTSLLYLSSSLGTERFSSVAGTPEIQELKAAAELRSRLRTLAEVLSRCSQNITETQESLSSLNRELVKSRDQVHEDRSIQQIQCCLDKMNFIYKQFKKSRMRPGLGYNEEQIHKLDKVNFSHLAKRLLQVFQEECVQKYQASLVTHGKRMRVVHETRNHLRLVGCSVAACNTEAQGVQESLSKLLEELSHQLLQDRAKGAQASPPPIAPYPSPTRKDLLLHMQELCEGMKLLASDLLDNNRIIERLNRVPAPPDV
The following applies: at 0.1 µM.

In experiment [11] the target is T4, Inhibitor of nuclear factor kappa-B kinase subunit epsilon (Homo sapiens). The following applies: at 1 µM.
In experiment [12] the target is T5, Serine/threonine-protein kinase Nek1 (Homo sapiens) (UniProt Q96PY6).
T5 sequence (whole entry): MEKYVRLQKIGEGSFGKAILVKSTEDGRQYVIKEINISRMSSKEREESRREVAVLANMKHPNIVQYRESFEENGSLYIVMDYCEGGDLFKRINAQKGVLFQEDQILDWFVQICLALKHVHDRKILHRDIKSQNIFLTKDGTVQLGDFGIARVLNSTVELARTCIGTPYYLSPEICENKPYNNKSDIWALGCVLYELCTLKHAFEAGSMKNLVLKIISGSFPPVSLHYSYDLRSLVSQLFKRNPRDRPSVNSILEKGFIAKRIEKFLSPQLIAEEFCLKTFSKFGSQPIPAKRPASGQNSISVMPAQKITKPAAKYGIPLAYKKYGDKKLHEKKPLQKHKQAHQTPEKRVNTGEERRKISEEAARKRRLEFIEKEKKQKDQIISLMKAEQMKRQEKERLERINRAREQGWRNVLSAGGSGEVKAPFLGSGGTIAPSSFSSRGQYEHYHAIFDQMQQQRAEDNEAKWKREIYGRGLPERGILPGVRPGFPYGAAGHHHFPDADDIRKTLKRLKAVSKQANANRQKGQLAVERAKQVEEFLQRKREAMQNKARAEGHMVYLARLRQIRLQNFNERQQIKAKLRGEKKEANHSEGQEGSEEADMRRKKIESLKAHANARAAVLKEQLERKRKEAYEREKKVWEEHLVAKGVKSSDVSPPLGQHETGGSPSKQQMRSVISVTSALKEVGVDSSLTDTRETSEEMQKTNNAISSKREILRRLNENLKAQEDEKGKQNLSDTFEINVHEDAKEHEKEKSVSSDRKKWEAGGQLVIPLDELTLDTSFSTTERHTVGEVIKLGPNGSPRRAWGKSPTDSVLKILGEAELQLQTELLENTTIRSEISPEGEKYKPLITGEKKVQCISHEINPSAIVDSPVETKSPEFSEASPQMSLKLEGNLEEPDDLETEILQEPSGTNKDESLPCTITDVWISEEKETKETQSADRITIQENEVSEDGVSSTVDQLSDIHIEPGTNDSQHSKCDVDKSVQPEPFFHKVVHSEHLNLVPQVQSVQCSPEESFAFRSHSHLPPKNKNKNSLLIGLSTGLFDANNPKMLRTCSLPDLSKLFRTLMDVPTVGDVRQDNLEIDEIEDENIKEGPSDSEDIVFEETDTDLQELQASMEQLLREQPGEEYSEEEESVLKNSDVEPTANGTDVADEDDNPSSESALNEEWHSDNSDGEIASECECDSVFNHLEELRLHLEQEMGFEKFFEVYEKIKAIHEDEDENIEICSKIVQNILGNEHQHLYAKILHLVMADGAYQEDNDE
The following applies: at 0.1 µM.

The target in experiment [13] is T5, Serine/threonine-protein kinase Nek1 (Homo sapiens). The following applies: at 1 µM.
For experiment [14], the target named is T6, Serine/threonine-protein kinase Nek2 (Homo sapiens) (UniProt P51955).
T6 sequence (whole entry): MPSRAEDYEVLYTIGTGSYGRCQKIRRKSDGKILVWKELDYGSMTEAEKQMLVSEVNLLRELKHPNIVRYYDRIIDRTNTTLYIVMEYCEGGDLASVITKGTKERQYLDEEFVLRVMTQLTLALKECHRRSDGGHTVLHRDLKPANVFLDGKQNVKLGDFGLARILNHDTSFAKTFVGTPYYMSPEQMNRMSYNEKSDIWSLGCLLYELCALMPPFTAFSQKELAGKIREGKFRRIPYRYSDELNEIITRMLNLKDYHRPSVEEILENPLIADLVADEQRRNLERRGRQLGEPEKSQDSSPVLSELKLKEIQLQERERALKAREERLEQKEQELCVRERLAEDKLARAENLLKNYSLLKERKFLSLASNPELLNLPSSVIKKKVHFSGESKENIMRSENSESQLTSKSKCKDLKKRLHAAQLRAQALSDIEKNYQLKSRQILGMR
The following applies: at 0.1 µM.

The target of experiment [15] is T6, Serine/threonine-protein kinase Nek2 (Homo sapiens). The following applies: at 1 µM.
The target in experiment [16] is Serine/threonine-protein kinase Nek6 (Homo sapiens) (UniProt Q9HC98). The following applies: at 0.1 µM.
Sequence of Serine/threonine-protein kinase Nek6 (Homo sapiens) (Q9HC98 whole entry): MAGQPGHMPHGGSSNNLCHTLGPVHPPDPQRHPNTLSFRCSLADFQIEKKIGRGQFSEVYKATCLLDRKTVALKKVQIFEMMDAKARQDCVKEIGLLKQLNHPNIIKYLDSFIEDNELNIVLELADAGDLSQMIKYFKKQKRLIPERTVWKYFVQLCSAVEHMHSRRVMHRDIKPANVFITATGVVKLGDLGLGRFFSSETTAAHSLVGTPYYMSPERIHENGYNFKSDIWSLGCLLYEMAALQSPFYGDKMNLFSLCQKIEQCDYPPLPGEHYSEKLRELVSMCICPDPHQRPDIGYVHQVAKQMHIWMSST
The target is the same in experiment [17]. The following applies: at 1 µM.
Experiment [18] addresses Serine/threonine-protein kinase Nek7 (Homo sapiens) (UniProt Q8TDX7). The following applies: at 0.1 µM.
The target is the same in experiment [19]. The following applies: at 1 µM.
The target of experiment [20] is T7, Serine/threonine-protein kinase Nek9 (Homo sapiens) (UniProt Q8TD19).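 Also: reported value is the mean percent inhibition of NEK9.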
T7 sequence (whole entry): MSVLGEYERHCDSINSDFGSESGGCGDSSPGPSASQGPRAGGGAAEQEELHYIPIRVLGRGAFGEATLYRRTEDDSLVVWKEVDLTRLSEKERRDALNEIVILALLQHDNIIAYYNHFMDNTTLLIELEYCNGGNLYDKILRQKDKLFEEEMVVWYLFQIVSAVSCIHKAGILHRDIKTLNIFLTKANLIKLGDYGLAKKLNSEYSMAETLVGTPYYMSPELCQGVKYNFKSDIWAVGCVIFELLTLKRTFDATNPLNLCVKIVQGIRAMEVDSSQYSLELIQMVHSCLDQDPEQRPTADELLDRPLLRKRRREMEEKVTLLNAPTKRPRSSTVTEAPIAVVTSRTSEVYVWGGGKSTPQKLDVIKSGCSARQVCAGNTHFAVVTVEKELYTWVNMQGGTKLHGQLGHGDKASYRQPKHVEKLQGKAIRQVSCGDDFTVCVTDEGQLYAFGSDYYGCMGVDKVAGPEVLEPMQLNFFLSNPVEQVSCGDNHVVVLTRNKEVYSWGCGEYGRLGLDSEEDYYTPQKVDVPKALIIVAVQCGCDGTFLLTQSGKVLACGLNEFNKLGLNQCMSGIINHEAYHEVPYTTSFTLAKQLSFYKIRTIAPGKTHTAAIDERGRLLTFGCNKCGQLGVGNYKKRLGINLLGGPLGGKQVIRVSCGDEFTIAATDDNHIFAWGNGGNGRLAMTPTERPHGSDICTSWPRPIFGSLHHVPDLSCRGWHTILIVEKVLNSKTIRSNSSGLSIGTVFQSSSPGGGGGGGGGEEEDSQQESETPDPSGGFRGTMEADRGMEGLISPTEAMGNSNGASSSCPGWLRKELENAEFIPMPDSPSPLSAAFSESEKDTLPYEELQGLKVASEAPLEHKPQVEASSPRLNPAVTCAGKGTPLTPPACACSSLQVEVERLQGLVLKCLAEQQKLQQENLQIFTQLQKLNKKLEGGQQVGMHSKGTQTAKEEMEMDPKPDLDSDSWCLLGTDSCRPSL
The following applies: at 0.1 µM.

Sequence of Serine/threonine-protein kinase Nek7 (Homo sapiens) (Q8TDX7 whole entry, looked up): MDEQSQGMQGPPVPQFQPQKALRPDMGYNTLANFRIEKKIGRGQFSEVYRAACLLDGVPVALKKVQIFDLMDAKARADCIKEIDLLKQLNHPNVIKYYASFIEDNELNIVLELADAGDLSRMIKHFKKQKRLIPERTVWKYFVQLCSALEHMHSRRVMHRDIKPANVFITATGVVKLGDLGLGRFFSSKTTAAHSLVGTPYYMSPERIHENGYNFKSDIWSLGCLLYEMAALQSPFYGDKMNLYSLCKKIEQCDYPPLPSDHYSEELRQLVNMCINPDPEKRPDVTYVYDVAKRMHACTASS
Sequence of Sphingosine kinase 1 (Homo sapiens) (Q9NYA1 whole entry): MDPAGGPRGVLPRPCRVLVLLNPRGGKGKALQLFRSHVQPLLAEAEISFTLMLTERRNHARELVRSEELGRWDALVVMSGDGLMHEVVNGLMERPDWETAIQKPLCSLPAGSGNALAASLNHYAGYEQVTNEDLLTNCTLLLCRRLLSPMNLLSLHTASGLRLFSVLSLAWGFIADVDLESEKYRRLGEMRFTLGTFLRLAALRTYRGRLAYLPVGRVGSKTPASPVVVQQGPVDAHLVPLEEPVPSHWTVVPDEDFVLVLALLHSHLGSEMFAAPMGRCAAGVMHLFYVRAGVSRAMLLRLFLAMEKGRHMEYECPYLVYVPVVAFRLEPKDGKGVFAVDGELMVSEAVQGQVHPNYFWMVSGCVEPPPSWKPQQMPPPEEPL

Turning to `O=C(Nc1n[nH]c2nnc(-c3cccnc3)cc12)C1CC1`, the inhibition in experiment [1] was -2.26%; in experiment [2], -0.36%; in experiment [3], -1.77%; in experiment [4] it was 3.14%; in experiment [5], 5.42%; in experiment [6] it was 0.84%. Moreover, the inhibition in experiment [7] is -0.73%; in experiment [8] it was 1.55%; in experiment [9] it was 1.04%; in experiment [10], -2.46%; in experiment [11] it was 0.84%; in experiment [12], 0.17%. The inhibition was 1.72% in [13]; 0.71% in experiment [14]; -2.27% in experiment [15]; -0.09% in [16]; -0.1% in [17]; 0.09% in experiment [18]. For the same compound, the inhibition in [19] was 1.6%; in [20] it was 7.25%.

A word on the inhibition: it is the drop in the measured response relative to a control, in per cent.
